Compounds with a hit are over-represented: about 3% of the library has one in this group of screens.
USP1-UAF1 inh = Inhibitors of USP1/UAF1: Primary Screen; recombinant USP1/UAF1, Ub-Rhodamine cleavage fluorescence; Potency, µM (titrated, usually from 57.1 µM), for inactives: at the top dose activity change, negative = inhibition, most hits filed as inhibitors; 0.23% of 390,000 active; note: % is set by controls: 0 for no effect and ±100 for the full control effect; nearly all actives have a fitted effect of over 60% in size
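1 nM enzyme complex + cpd, 15 min RT; start with Ub-Rho 150nM final; kinetic fluorescence ex 480/em 540, 6 reads q60 s. Buffer 50mM HEPES pH 7.8, 0.5mM EDTA, 0.1 mg/ml BSA, 1mM TCEP, 0.01% Tween-20.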
GCN5L2 inh = qHTS Assay for Inhibitors of GCN5L2; GCN5L2 HAT assay, ThioGlo1 CoA-SH fluorescence; Potency, µM (titrated, usually from 58.9 µM), for inactives: at the top dose activity change, negative = inhibition, most hits filed as inhibitors; 0.21% of 390,000 active; Histone acetyltransferase KAT2A (Homo sapiens), Q92830; note: % is set by controls: 0 for no effect and ±100 for the full control effect
Target sequence (Q92830 whole entry, looked up): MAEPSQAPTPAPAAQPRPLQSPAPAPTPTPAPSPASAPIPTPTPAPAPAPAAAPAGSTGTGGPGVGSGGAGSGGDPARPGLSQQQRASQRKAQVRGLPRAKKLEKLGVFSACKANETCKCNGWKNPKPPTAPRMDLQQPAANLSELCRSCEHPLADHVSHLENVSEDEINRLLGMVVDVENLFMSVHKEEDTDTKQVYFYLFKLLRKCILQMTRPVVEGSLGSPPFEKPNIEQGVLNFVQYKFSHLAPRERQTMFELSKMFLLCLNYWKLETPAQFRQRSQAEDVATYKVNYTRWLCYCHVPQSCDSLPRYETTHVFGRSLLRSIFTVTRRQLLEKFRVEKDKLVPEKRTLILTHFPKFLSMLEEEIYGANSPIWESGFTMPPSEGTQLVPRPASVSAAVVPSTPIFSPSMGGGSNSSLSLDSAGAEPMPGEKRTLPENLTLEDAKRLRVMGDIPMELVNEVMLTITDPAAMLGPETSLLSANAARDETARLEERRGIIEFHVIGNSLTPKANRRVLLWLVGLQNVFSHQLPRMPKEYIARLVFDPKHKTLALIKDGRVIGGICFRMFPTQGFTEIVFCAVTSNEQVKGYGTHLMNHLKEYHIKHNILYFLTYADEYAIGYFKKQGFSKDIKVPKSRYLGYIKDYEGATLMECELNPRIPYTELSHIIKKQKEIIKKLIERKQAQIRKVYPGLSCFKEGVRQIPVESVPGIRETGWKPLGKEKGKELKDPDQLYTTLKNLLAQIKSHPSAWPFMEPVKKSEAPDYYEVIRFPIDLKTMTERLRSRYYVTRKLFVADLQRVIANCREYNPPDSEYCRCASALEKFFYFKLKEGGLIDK
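Preincubate 20nM GCN5L2 with compound 15 min, RT → add 50uM ThioGlo1 + 75uM H3(1-25) + 70uM acetyl-CoA → read fluorescence 0 and 20 min. Primary qHTS; fluorescent artifacts likely.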
VDR inh = Inhibitors of the vitamin D receptor (VDR): qHTS | VDR-SRC2-3 peptide fluorescence polarization, 2 h | Vitamin D3 receptor (Homo sapiens), P11473 | Potency, µM, for the others: max response, negative = inhibition, most hits filed as inhibitors | AID 504847, 2011 | 0.93% of 400,000 active; note: % is set by controls: 0 for no effect and ±100 for the full control effect
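VDR–SRC2-3 interaction, FP format. Cmpds 23 nl via pintool, brief spin, 2 h ambient incubation.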
PLK1 PBD inh = qHTS for Inhibitors of PLK1-PDB (polo-like kinase 1 - polo-box domain): Primary Screen | Serine/threonine-protein kinase PLK1 (Homo sapiens), P53350 | Plk1 PBD binding of FITC phosphopeptide, fluorescence polarization | Potency, µM, for the others: max response, negative = inhibition, usual class: inhibitors | 2.8% of 360,000 active; note: series mostly up to about 57 µM; % is set by controls: 0 for no effect and ±100 for the full control effect; nearly all actives have a fitted effect of over 65% in size
TSG101-PTAP inh = qHTS Assay for Iinhibitors of HIV-1 Budding by Blocking the Interaction of PTAP/TSG101; Fluorescence polarization, FITC-PTAP peptide / Tsg101 binding; Tumor susceptibility gene 101 protein (Homo sapiens), Q99816; Potency, µM (titrated, usually from 115 µM), for inactives: top-dose activity change, negative = inhibition, hits mostly inhibitors; 340,000 tested, under 10 active; active = well fitted inhibition curve with a large enough effect in the main read-out, with a control signal flat, not every such curve was filed as active; inconclusive = small, poorly fitted or top-dose-only effect, or effect the other way, or a change in a side signal; inactive = no such curve, though single readings can be large or run the other way; note: % of control where 0% means no effect
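Compounds were pin-transferred onto Tsg101 binding domain (10 uM final) in HEPES pH 7.5 buffer, then FITC-PTAP peptide was added at 50 nM final. After 20 min at RT, polarization reported peptide displacement across a qHTS concentration series.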
Numbers without * were called inactive; ! = a repeat was not active. Unless noted, calls come from the whole dose curve; as a rule, active = well fitted curve in the direction sought with a large enough effect; inconclusive = small, poorly fitted or top-dose-only effect, or another doubt; inactive = no such curve, though single readings can be large; an effect the other way counts as inactive or inconclusive. Potency is the fitted concentration of half-maximal effect.

COc1ccc(CCNC(=O)c2cc(Sc3cccc(Cl)c3)nc3ccccc23)cc1OC was read as USP1-UAF1 inh 13.6%, GCN5L2 inh inconclusive and VDR inh 2.6%.
For N#Cc1cccc(NC(=O)N2CC3(CCN(C(=O)c4ccco4)CC3)C2)c1 the results were GCN5L2 inh -15.1% and VDR inh -4.7%.
For COC(=O)c1c(NC(=O)CN2CCC3(O)CCCCC3C2c2ccc(OC)cc2OC)sc(C)c1C (stereo unspecified) the results were USP1-UAF1 inh -23.4%, GCN5L2 inh 23.6%, VDR inh -17.1%, PLK1 PBD inh 21.2µM* and TSG101-PTAP inh 0.4%.
O=C1CC(c2ccccc2)Cc2[nH]c(=O)c(-c3nc(-c4cccc(Cl)c4)cs3)cc21 (stereo unspecified) was read as USP1-UAF1 inh -21.9%, GCN5L2 inh -9.4% and VDR inh -25.3%.
Screening CCCCCC[N+](C)(C)CCSSCC[N+](C)(C)CCCCCC returned USP1-UAF1 inh -12.0%, GCN5L2 inh -0.2%, VDR inh 8.91µM*, PLK1 PBD inh 1.19µM* and TSG101-PTAP inh -1.0%.
For Cc1ccc(Sc2ccc(/C=C3/C(=O)NN(c4ccccc4)C3=O)o2)cc1 the results were USP1-UAF1 inh -15.8%, GCN5L2 inh -21.3%, VDR inh inconclusive, PLK1 PBD inh 5.97µM* and TSG101-PTAP inh -10.2%.
CCOC(=O)c1c(N)n(-c2ccc(N)cc2)c2nc3ccccc3nc12 was read as USP1-UAF1 inh -19.4%, GCN5L2 inh -0.9%, VDR inh -24.0%, PLK1 PBD inh 26.7µM* and TSG101-PTAP inh -5.4%.
COc1ccc(-c2nn(-c3ccccc3)cc2/C=C2/SC(=S)N(CCC(=O)O)C2=O)c(C)c1 was read as USP1-UAF1 inh -18.8%, GCN5L2 inh inconclusive, VDR inh inconclusive, PLK1 PBD inh 11.9µM* and TSG101-PTAP inh -5.6%.
For Cc1cc(C(=O)Nc2sc3c(c2C#N)CCCC3)no1 the results were USP1-UAF1 inh -12.3%, GCN5L2 inh -10.9%, VDR inh -15.8%, PLK1 PBD inh 26.7µM* and TSG101-PTAP inh -12.5%.
`CCCCn1c(SCC(=O)Nc2ccc3c(c2)CCC3)nc2ccccc2c1=O` gave USP1-UAF1 inh -3.4%, GCN5L2 inh 0.0%, VDR inh -2.1%, PLK1 PBD inh 29.9µM* and TSG101-PTAP inh -1.0%.
Screening COc1ccc(NC(=O)CN2C(=O)CSC(C)C2=O)cc1 (stereo unspecified) returned USP1-UAF1 inh -14.7%, GCN5L2 inh 12.5%, VDR inh -29.2%, PLK1 PBD inh 21.2µM* and TSG101-PTAP inh -6.7%.
O=C(Nc1cccc(C(=O)N2CCCCC2)c1)c1nsc2ccccc12 was read as USP1-UAF1 inh -18.4%, GCN5L2 inh -2.4% and VDR inh 15.7%.
CC1=CC2=C(C=O)C(=O)C(C)(O)C(O)C2=CO1 (stereo unspecified) was read as USP1-UAF1 inh -22.1% and PLK1 PBD inh -15.6%.
`Cc1ccc2nc(NC(=O)CSc3cc(C)[nH]c(=O)n3)sc2c1` gave USP1-UAF1 inh -26.8%, GCN5L2 inh 1.8% and VDR inh 2.3%.
Screening O=c1cc(CO)oc(C(Nc2ccccn2)c2ccc(F)cc2)c1O (stereo unspecified) returned USP1-UAF1 inh -7.0%, GCN5L2 inh -8.4%, VDR inh 28.2µM*, PLK1 PBD inh 15µM* and TSG101-PTAP inh 2.6%.
For CCOc1ccc(N2C(=O)CC(Sc3nccc(C)n3)C2=O)cc1 (stereo unspecified) the results were USP1-UAF1 inh -27.6%, GCN5L2 inh 0.6%, VDR inh -3.2%, PLK1 PBD inh 26.7µM* and TSG101-PTAP inh -3.3%.
`CCn1c(=S)[nH]c2c(=O)n(C)c(=O)n(C)c21` gave USP1-UAF1 inh -17.7%, VDR inh 50.1µM*, PLK1 PBD inh -15.9% and TSG101-PTAP inh -3.1%.
For Cc1cc(C)n(-c2nc3ccccc3c(=O)n2OCC(N)=O)n1 the results were USP1-UAF1 inh -4.4%, GCN5L2 inh 3.5%, VDR inh 1.0%, PLK1 PBD inh -4.0% and TSG101-PTAP inh -2.9%.
For CCC(=O)c1ccc(OCC(=O)OCC(=O)Nc2c(C)n(C)n(-c3ccccc3)c2=O)cc1 the results were USP1-UAF1 inh -13.4%, GCN5L2 inh 2.9%, VDR inh -18.2%, PLK1 PBD inh -5.1% and TSG101-PTAP inh -0.7%.
Screening O=C(NC(NC(=S)Nc1ccccc1C(=O)O)C(Cl)(Cl)Cl)c1ccco1 (stereo unspecified) returned USP1-UAF1 inh -1.5%, GCN5L2 inh 2.4%, VDR inh inconclusive, PLK1 PBD inh 21.2µM* and TSG101-PTAP inh 25.2%.
Screening C/C(CC(=O)Nc1cccc2c1CCCC2)=N\NC(=O)c1ccccc1N returned USP1-UAF1 inh -1.6%, GCN5L2 inh 0.0%, VDR inh -0.7%, PLK1 PBD inh -6.3% and TSG101-PTAP inh -3.3%.
CC1(C)CC2(CC(C)(C(=O)CSc3nc4ccccc4s3)OC2=O)C(=O)O1 (stereo unspecified) was read as USP1-UAF1 inh -6.7%, GCN5L2 inh -12.8%, VDR inh -17.3%, PLK1 PBD inh -22.9% and TSG101-PTAP inh -5.7%.
Screening COc1ccc(CNC(=O)CN2C(=O)c3cccnc3Oc3ccc(C)cc32)cc1 returned USP1-UAF1 inh -14.1%, GCN5L2 inh -5.3% and VDR inh 2.9%.
For O=C(NC1CCCCCC1)C1CCN(C(=O)N2CCOc3ccc(Cl)cc32)CC1 the results were USP1-UAF1 inh 3.3%, GCN5L2 inh -22.0% and VDR inh 1.5%.
Screening COc1ccc(Cc2nnc(NS(=O)(=O)c3ccc(NC(C)=O)cc3)s2)cc1 returned USP1-UAF1 inh -4.9%, GCN5L2 inh -3.7%, VDR inh -2.5%, PLK1 PBD inh -12.8% and TSG101-PTAP inh -0.5%.
`O=C(c1ccco1)N1CCC2(CCCN(C(c3ccccc3)c3ccccc3)C2)CC1` gave GCN5L2 inh -11.7% and VDR inh 35.5µM*.
`CN(C)CCNc1nc(-c2ccco2)c2c(c1C#N)CC(C)(C)OC2` gave USP1-UAF1 inh -15.2%, GCN5L2 inh -3.6%, VDR inh -5.6%, PLK1 PBD inh -9.0% and TSG101-PTAP inh -7.0%.
Screening CCC1CN(C(=O)Nc2cccc(OC)c2)c2ccccc2O1 (stereo unspecified) returned USP1-UAF1 inh -25.7%, GCN5L2 inh -15.1% and VDR inh -3.8%.
For COc1ccc(N(CC(=O)Nc2ccccc2C)S(=O)(=O)c2ccccc2[N+](=O)[O-])c(OC)c1 the results were USP1-UAF1 inh -12.5%, GCN5L2 inh 3.1%, VDR inh inconclusive, PLK1 PBD inh 7.52µM* and TSG101-PTAP inh -0.1%.
